The assay in a line: modulators of mitochondrial supercomplex assembly, cell-based, luminescence, Hoechst nuclei count (AID 1645838).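 As to all read-outs here: control cybrid cells.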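 As to z-score: higher means more mitochondrial supercomplex formation.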 Particulars: Cells, luminescence/Hoechst cell count ratio, supercomplex reporter; for z-score: stronger effect = higher value; for cell count: measured here: cell number, Hoechst nuclei count.
[1] abbreviates: library stock concentration (final well concentration not given) 80 uM.
Where [2] appears, read: library stock concentration (final well concentration not given) 400 uM.
The mark [3] stands for this setting: library stock concentration (final well concentration not given) 2 mM.
[4] abbreviates: library stock concentration (final well concentration not given) 10 mM.
Where [5] appears, read: library stock concentration (final well concentration not given) 46 uM.
[6] abbreviates: library stock concentration (final well concentration not given) 278 uM.
The mark [7] stands for this setting: library stock concentration (final well concentration not given) 1.67 mM.

Hit rate of the full screen: of about 2,000 compounds, about 100 (5%) were called active. The sample holds actives, similar compounds and a random draw of the others, so the mix is not that of the screen. Rule as the data show it: active = z-score above about 2; inactive = the rest.

Take `CC(C)(O)c1ccccc1CCC(SCC1(CC(=O)O)CC1)c1cccc(C=Cc2ccc3ccc(Cl)cc3n2)c1` (centres undefined): the z-score was 0.0351 (inactive) under setting [1], -0.104 (inactive) under setting [2], -0.0351 (inactive) under setting [3] and -0.342 (inactive) under setting [4]. Further, the cell count under setting [1] was 5230, the cell count under setting [2] worked out at 5680, the cell count under setting [3] came out at 5330 and the cell count under setting [4] amounted to 4770.

Take `CCCCC[C@H](O)/C=C/[C@H]1[C@H](O)CC(=O)[C@H]1C/C=C\CCCC(=O)OC(C)C`: the z-score is 0.469 (inactive) and the cell count is 4980.

Regarding `CCCNC(=O)C1OC1C(=O)N[C@@H](C(=O)N1CCCC1C(=O)O)C(C)CC` (some centres undefined), the z-score under setting [1] is -0.18 (inactive), the z-score under setting [2] is 0.0728 (inactive), the z-score under setting [3] was -0.0724 (inactive) and the z-score under setting [4] was -0.194 (inactive). Moreover, the cell count runs as follows: under setting [1], 4940; under setting [2], 4970; under setting [3], 4760; under setting [4], 5370.

In the case of `O=c1c(-c2ccc(O)cc2)coc2cc(O)cc(O)c12`, the z-score was 0.997 (inactive) and the cell count was found to be 5200. Under setting [5], the z-score is 0.276 (inactive) and the cell count was found to be 6440. Under setting [6], the z-score is -0.193 (inactive) and the cell count is 6300. Under setting [7], the z-score was 0.316 (inactive) and the cell count worked out at 6710. Further, under setting [4], the z-score is 2.63 (active) and the cell count is 5450.

With `O=c1c(-c2ccc(O)cc2)coc2cc(O)ccc12`, the z-score was 0.504 (inactive) and the cell count turned out to be 5430.

For the compound `O=c1c(-c2ccc(O)c(O)c2)coc2cc(O)ccc12`, the z-score is -0.245 (inactive) under setting [5], -0.0571 (inactive) under setting [6], -0.19 (inactive) under setting [7] and 0.665 (inactive) under setting [4]. Further, the cell count amounted to 6940 under setting [5], 6400 under setting [6], 6560 under setting [7] and 5440 under setting [4].

In the case of `O=C(Oc1nsnc1N1CCCCC1)N1CCOCC1`, the z-score under setting [1] is 0.263 (inactive), the z-score under setting [2] was 0.6 (inactive), the z-score under setting [3] was 0.737 (inactive) and the z-score under setting [4] was 1.45 (inactive). The cell count is, setting by setting: under setting [1], 4950; under setting [2], 4960; under setting [3], 4530; under setting [4], 4260.

For `CCCCCCCCCCCCCCC(F)C(=O)O` (centres undefined), the z-score was -0.112 (inactive) and the cell count is 5870.

Take `CC(C)CCOc1ccc(N)cc1`: the z-score was -0.619 (inactive) and the cell count amounted to 5370.

With `N=C(N)c1ccc2cc(OC(=O)c3ccc(N=C(N)N)cc3)ccc2c1`, the z-score under setting [5] was 0.0192 (inactive), the z-score under setting [6] is 0.31 (inactive), the z-score under setting [7] is -0.356 (inactive) and the z-score under setting [4] was -0.0213 (inactive). Moreover, the cell count runs as follows: under setting [5], 6960; under setting [6], 6430; under setting [7], 7070; under setting [4], 6560.

As for `COc1cc(Nc2ncc3c(n2)-c2ccc(Cl)cc2C(c2c(F)cccc2OC)=NC3)ccc1C(=O)O`, the outcome is “inactive; censored for cell count” (library stock 1.67 mM) and “inactive; censored for cell count” (library stock 10 mM). The z-score reads like this: under setting [5], -0.133 (inactive); under setting [6], 1.85 (inactive). Further, the cell count is, setting by setting: under setting [5], 5510; under setting [6], 2620.

As to `Cc1cnc(Nc2ccc(F)cc2Cl)nc1-c1c[nH]c(C(=O)NC(CO)c2cccc(Cl)c2)c1` (centres undefined), the outcome (library stock 10 mM) was “inactive; censored for cell count”. The z-score is -0.208 (inactive) under setting [5], -0.12 (inactive) under setting [6] and 2.01 (active) under setting [7]. Moreover, the cell count reads like this: under setting [5], 6210; under setting [6], 6120; under setting [7], 3060.

Consider `O=C(O)c1ccc(Nc2ncc3c(n2)-c2ccc(Cl)cc2C(c2c(F)cccc2F)=NC3)cc1`, for which the outcome (library stock 10 mM) is “inactive; censored for cell count”. Moreover, the z-score under setting [1] is -0.747 (inactive), the z-score under setting [2] was -0.464 (inactive) and the z-score under setting [3] is -0.071 (inactive). Further, the cell count reads like this: under setting [1], 4990; under setting [2], 4350; under setting [3], 3530.

`CC(Cc1cc2c(c(C(N)=O)c1)N(CCCO)CC2)NCCOc1ccccc1OCC(F)(F)F` (centres undefined): the z-score runs as follows: under setting [1], -1.47 (inactive); under setting [2], -1.87 (inactive); under setting [3], -2.9 (inactive); under setting [4], -3.02 (inactive). For the same compound, the cell count by setting is: under setting [1], 5980; under setting [2], 5330; under setting [3], 5440; under setting [4], 5520.

As to `COc1ccc(Br)c(-c2nc3ccccc3c(=O)o2)c1`, the outcome (library stock 10 mM) was “inactive; censored for cell count”. Besides, the z-score was -0.298 (inactive) under setting [1], -0.159 (inactive) under setting [2] and -0.345 (inactive) under setting [3]. The cell count by setting is: under setting [1], 5250; under setting [2], 5070; under setting [3], 5030.

Regarding `O=c1[nH]oc2cc(Cl)ccc12`, the z-score is -0.28 (inactive) under setting [5], 0.381 (inactive) under setting [6], -0.301 (inactive) under setting [7] and 0.402 (inactive) under setting [4]. For the same compound, the cell count amounted to 6680 under setting [5], 6710 under setting [6], 6630 under setting [7] and 6300 under setting [4].

In the case of `O=P(O)(O)OC1C(O)C(OP(=O)(O)O)C(O)C(OP(=O)(O)O)C1O` (centres undefined), the z-score was -0.332 (inactive) and the cell count stood at 5290.

Turning to `CC(C)CC(NC(=O)NC(CCC(=O)O)C(=O)O)C(=O)O` (centres undefined), the z-score under setting [5] was -0.295 (inactive), the z-score under setting [6] was 0.0106 (inactive), the z-score under setting [7] was 0.469 (inactive) and the z-score under setting [4] is 0.233 (inactive). Moreover, the cell count worked out at 6480 under setting [5], 6530 under setting [6], 6460 under setting [7] and 6410 under setting [4].

As for `COc1cc(=C2C=c3ccccc3=N2)[nH]c1=Cc1[nH]c(C)cc1C`, the z-score was 0.065 (inactive) under setting [1], 2.07 (active) under setting [2], 3.14 (active) under setting [3] and 1.08 (inactive) under setting [4]. In addition, the cell count was determined as 5750 under setting [1], 1640 under setting [2], 1600 under setting [3] and 1560 under setting [4].

For the compound `Cc1cc(C)c(/C=C2\C(=O)Nc3ccccc32)[nH]1`, the z-score was -0.647 (inactive) and the cell count worked out at 5700.

For the compound `CCCC(NC(C)C(=O)N1C(C(=O)O)C[C@H]2CCCC[C@@H]21)C(=O)OCC` (some centres undefined), the z-score reads like this: under setting [1], -0.394 (inactive); under setting [2], 0.104 (inactive); under setting [3], -0.276 (inactive); under setting [4], -0.453 (inactive). Further, the cell count was found to be 5070 under setting [1], 4880 under setting [2], 5080 under setting [3] and 5340 under setting [4].

The record behind these values is PubChem BioAssay AID1645838 (ICCB-Longwood Screening Facility, Harvard Medical School, 2021).
